Measured values published in PubChem BioAssay (NCATS).
Results filed as inconclusive are left out. Unmarked numbers belong to inactive results. The source made the active and inactive calls. Calls come from the whole dose curve; as a rule, active = well fitted inhibition curve with a large enough effect; inconclusive = small, poorly fitted or top-dose-only effect; inactive = flat fitted curve, though single readings scatter.

System: Zika virus NS2B-NS3 protease
Test: Primary screen GU AMC qHTS for Zika virus inhibitors (AID 1347154); note: nearly all actives have a fitted effect of over 70% in size;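 for activity change, negative = inhibition: 0% = no-inhibitor control and -100% = no-enzyme control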
Conditions: Zika NS2B-NS3 unlinked protease, AMC fluorogenic substrate; series mostly up to 54.1 µM; activity change, negative = inhibition: at the top concentration
In short: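 Fluorogenic AMC-substrate cleavage by noncovalent NS2B-NS3 protease complex (25 nM, pH 8.0 Tris buffer with Tween 20) followed for 15 minutes at room temperature (~20% conversion). Percent inhibition from ex340/em450 signal change, fitted by 4-parameter Hill equation.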
Potency is the fitted concentration of half-maximal effect.

Structure (SMILES) | activity change, negative = inhibition | Potency
CCOC(=O)c1ccc(N)cc1 | -2.37% | 
CCCCC(CC)CN1CN(CC(CC)CCCC)CC(C)(N)C1 (centres undefined) | 5.67% | 
OC[C@H]1O[C@@H](Oc2ccc(O)cc2)[C@H](O)[C@@H](O)[C@@H]1O | -0.61% | 
O=C(O)CCc1nc2ccccc2[nH]1 | 2.14% | 
CCc1nn(CCCN2CCN(c3cccc(Cl)c3)CC2)c(=O)n1CCOc1ccccc1 |  | inactive
CC(=O)Oc1ccc(C)cc1 | -5.55% | 
NCCNC(=O)c1ccc(Cl)cn1 |  | inactive
O=C(O)CCC(=O)Nc1ccc(S(=O)(=O)Nc2nccs2)cc1 | 2.34% | 
CN(C)CCOC(c1ccc(Cl)cc1)c1ccccn1 (centres undefined) | -1.65% | 
CC(O)Cn1cnc2c1c(=O)n(C)c(=O)n2C (centres undefined) | 5.64% | 
C[N+]12CCC(CC1)C(OC(=O)C(O)(c1ccccc1)c1ccccc1)C2 (centres undefined) | 3.63% | 
CC(=O)Nc1ccc(OCC(O)CNC(C)C)cc1 (centres undefined) | -4.3% | 
COc1ccc(C(=O)c2ccccc2O)c(O)c1 | -9.62% | 
CC(C)(Cc1c[nH]c2ccccc12)NCC(O)COc1ccccc1C#N (centres undefined) |  | inactive
CC(=O)NC(=O)c1ccccc1O | -15.3% | 
Cc1cccc(C)c1NC(=O)CN1CCCC1 | -0.315% | 
CCOc1ccccc1OCCN[C@H](C)Cc1ccc(OC)c(S(N)(=O)=O)c1 | 3.21% | 
COP(=O)(OC)OC(c1ccc(Cl)cc1)P(=O)(OC)OC (centres undefined) |  | inactive
CCCCCCCCOc1ccc(C(=O)c2ccccc2)c(O)c1 | -1.64% | 
CCCN(CCc1cccs1)[C@H]1CCc2c(O)cccc2C1 | -11.5% | 

Structure (SMILES) | activity change, negative = inhibition | Potency
N[C@H](C(=O)O)[C@@H](O)c1ccc(O)c(O)c1 |  | 12.8 µM (active)
Cc1c[nH]c2ccccc12 | -3.13% | 
Cl/C(=C\n1cncn1)c1ccc(Cl)cc1Cl |  | inactive
COc1ccc(C(Cl)=C(c2ccc(OC)cc2)c2ccc(OC)cc2)cc1 | -10.8% | 
COC(=O)C(c1ccccc1Cl)N1CCc2sccc2C1 (centres undefined) |  | inactive
CC1=C(C(=O)O)N2C(=O)[C@@H](NC(=O)[C@H](N)c3ccccc3)[C@H]2SC1 | 0.758% | 
CCOC(=O)[C@@](C)(N)Cc1ccc(O)c(O)c1 | -3.42% | 
CN1CCC(OC(c2ccccc2)c2ccccc2)CC1 | -5.14% | 
NC1CCN(c2nc3c(cc2F)c(=O)c(C(=O)O)cn3-c2ccc(F)cc2F)C1 (centres undefined) | -7.43% | 
NC(=S)N/N=C/c1cccnc1 | -3.47% | 
c1ccc(-c2nc[nH]c2-c2ccccc2)cc1 | 0.101% | 
CC(=O)OC[C@H]1O[C@@H](n2ncc(=O)[nH]c2=O)[C@H](OC(C)=O)[C@@H]1OC(C)=O | 5.5% | 
Nc1ccc(C(=O)NCC(=O)O)cc1 | -5.6% | 
C[N+]1(C)CCC(=C(c2ccccc2)c2ccccc2)CC1 | 112% | 
CC(CNC1CCCCC1)OC(=O)c1ccccc1 (centres undefined) | 2.47% | 
CC[C@H](c1ccc(O)cc1)[C@@H](CC)c1ccc(O)cc1 | -19.8% | 
C#C[C@]1(O)CC[C@H]2[C@@H]3[C@H](C)CC4=C(CCC(=O)C4)[C@H]3CC[C@@]21C | -8.26% | 
N/C(=N\N=C\c1ccc(Cl)cc1)N/N=C/c1ccc(Cl)cc1 | -3.45% | 
N=C(N)N1CCc2ccccc2C1 | 1.62% [at 4.99 µM] | 
